Sampled rows, rich in hits. Any-hit rate of the full collection: about 2.9%.
TRPML1 ag – human mucolipin-1 channel agonism; Q9GZU1; TRPML1-expressing cells, Ca2+ dye fluorescence, FDSS; activation, % (test concentration not listed); 0.12% of 410,000 active; in the data active means activation above about 50%; inconclusive means mostly about 30% to 49%; further: 0% is about no effect
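Agonist activity was taken from a 110 s kinetic Ca2+ dye read on the FDSS after pinning compounds onto TRPML1-DL cells. The cells were seeded at 1,500/well with Tet inducer, incubated about 16 h, then dye-loaded at room temperature.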
D3 ag – activates the human D3 dopamine receptor. P35462. D3R DiscoveRx beta-arrestin cells, luminescence, 90 min. max activation, %. 0.58% of 410,000 active. AID 652048; in the data active means max activation above about 30%; further: 0% is about no effect
Target sequence (P35462 whole entry, looked up): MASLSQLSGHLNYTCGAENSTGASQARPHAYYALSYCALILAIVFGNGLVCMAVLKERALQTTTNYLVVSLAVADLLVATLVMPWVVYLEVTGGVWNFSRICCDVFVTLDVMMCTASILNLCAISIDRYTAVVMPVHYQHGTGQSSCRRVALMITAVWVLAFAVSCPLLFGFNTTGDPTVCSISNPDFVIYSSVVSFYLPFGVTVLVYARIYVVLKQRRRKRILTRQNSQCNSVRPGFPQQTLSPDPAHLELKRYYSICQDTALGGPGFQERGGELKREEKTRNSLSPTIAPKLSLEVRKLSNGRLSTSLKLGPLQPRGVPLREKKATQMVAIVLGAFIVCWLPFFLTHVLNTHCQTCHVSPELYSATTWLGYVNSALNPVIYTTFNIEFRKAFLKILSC
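Agonist-mode cell screen: cells plated at 1500/well and incubated overnight at 37 °C, then exposed to library compounds for 90 min at 37 °C. Detection reagent was added for 30–60 min at room temperature, and luminescence was read.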
TRPML1 inh – inhibitors of human TRPML1 channel; activity change, negative = inhibition, % (concentration not given with the values); AID 624415; TRPML1-inducible cells, Ca2+ dye fluorescence, FDSS; stronger effect = lower value; inhibition of EC80 agonist-evoked calcium signal; 0.02% of 390,000 active; in the data active means activity change below about -50%; inconclusive means between about -30% and that limit;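 further: stimulus is agonist 54-4 at its EC80 concentration; on the % scale 0 is the no-effect control and ±100 the full control effect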
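Tet-induced TRPML1-DL cells loaded with Ca8 no-wash calcium dye were read kinetically on FDSS. Compound addition was followed by EC80 agonist 54-4 (4 uM final); inhibition was read over 110 s.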
DRD3 antagonist – blocks the human D3 dopamine receptor; 2.5% of 360,000 active; AID 652054; P35462; D3R cells, DiscoveRx beta-arrestin luminescence, antagonist mode; stronger effect = lower value; max response, negative = inhibition, %; in the data active means max response below about -50%; inconclusive means no clear call, values can overlap the other calls; further: on the % scale 0 is the no-effect control and ±100 the full control effect
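Cells plated overnight at 1500 cells/well, then exposed to library compounds with dopamine controls for 90 minutes at 37 degrees C. DiscoveRx reagent added for 30–60 minutes at room temperature; luminescence read, quantitative HTS format.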
Starred values were filed as active, the others as inactive; ? = inconclusive; nt = no result shown.

SMILES	TRPML1 ag	D3 ag	TRPML1 inh	DRD3 antagonist
COc1ccccc1NC(=O)CSC(N)=O	-0.1	3.7	-2.5	-107.2*
Cc1cccc(C)c1C(=NCCN(C)C)c1ccccc1	1.8	-11.2	-4.2	?
O=C(/C=C/c1ccccc1)CCN1CCOCC1	0.5	-9.9	0.9	-14.6
CC1SCCN1S(=O)(=O)c1ccc2ccccc2c1 (stereo not given)	0.5	0.3	0.4	-58.8*
O=S(=O)(c1ccc(Cl)cc1)N1CCC(N2CCCCCC2)CC1	0.0	-0.2	14.9	-66.8*
CC(=O)Nc1ccc(Sc2ncccc2C(=O)Nc2cc(Cl)cc(Cl)c2)cn1	12.3	-33.4	4.5	-52.0*
CC(CCN1CCN(c2ccccc2)CC1)c1ccccc1 (stereo not given)	0.6	-13.3	-7.4	-102.3*
CCOC(=O)C1CCCN(c2nc3ccccc3nc2C(C#N)C(=O)OCC)C1 (stereo not given)	3.9	-4.3	53.5	-52.7*
CC(C)C[C@H](CO)N(Cc1ccccc1)S(=O)(=O)N(Cc1ccccc1)[C@@H](CO)CC(C)C	3.1	58.7*	-4.1	101.7
O=C(CN1C(=O)C(c2ccc(F)cc2)=NC12CCCCCC2)Nc1ccc(F)c(Cl)c1	0.2	-12.1	-25.5	nt
CCN(CC)S(=O)(=O)c1cccc(-c2n[nH]c(=S)n2/N=C/c2ccc(OC)cc2)c1	-0.1	-5.2	1.6	0.7
Cc1cn([C@H]2C[C@H](O)[C@@H](CNCc3ccc(-c4cc(Cl)ccc4C(F)(F)F)o3)O2)c(=O)[nH]c1=O	-0.6	-17.0	2.4	-75.1*
Cc1sc2ncnc(SCC(=O)N3c4ccccc4Sc4ccc(Cl)cc43)c2c1C	0.1	2.8	5.8	11.1
CC(=O)Nc1ccc(Nc2nc(C)nc3c2nnn3Cc2ccccc2Cl)cc1	-0.6	-20.4	7.2	-74.3*
C=C1C=C(C)n2ncc(C(=O)Nc3ccc(C)cn3)c2N1	-0.1	nt	nt	nt
Cc1ccc(N2C(=O)C(Cl)=C(N3CCN(C)CC3)C2=O)c(C)c1	1.4	-10.9	-0.8	?
O=C(CN1CCN(c2ncc(C(F)(F)F)cc2Cl)CC1)N1CCN(c2ncc(C(F)(F)F)cc2Cl)CC1	0.7	0.0	9.3	-60.7*
O=C(NCC(=O)N1CCN(c2ccccc2)CC1)c1ccc(Cl)cc1	0.1	-1.6	-54.5*	17.6
COC(=O)Cc1ccc(OC2(C)CCN(Cc3ccccc3OC(F)F)C2)cc1 (stereo not given)	-0.1	-7.7	nt	-58.8*
CCc1ccccc1NC(=O)c1ccc2[nH]c(C)c(C)c2c1	0.1	-8.3	3.6	nt
CCN(CC)c1ccc2nc3c(=O)n(C)c(=O)n(C)c3nc2c1	?	-2.0	28.9	nt
Cc1ccccc1C(=NCCCN(C)C)c1ccccc1C	1.3	-9.5	21.5	-75.3*
CCC(C)c1ccc(OCCCCN2CCOCC2)cc1 (stereo not given)	-0.2	-6.1	-2.0	-64.6*
O=C(CCCOc1ccccc1)N1CCN(c2ccccc2)CC1	0.4	-20.0	45.5	-53.1*
COc1ccc(OC)c(CN2CCN(S(=O)(=O)c3ccccc3)CC2)c1	-0.8	-10.6	10.7	-11.1
SMILES	TRPML1 ag	D3 ag	TRPML1 inh	DRD3 antagonist
COc1ccc(N2C(=O)C3ON(C4SC(=S)N(C)C4(C)C)C(c4ccc([N+](=O)[O-])cc4)C3C2=O)cc1 (stereo not given)	0.5	-7.8	51.8	-65.0*
COc1ccccc1CNCCS(=O)(=O)NCc1ccccc1OC	0.5	-16.1	-1.6	?
CCO[C@@H]1O[C@H](C(COCc2ccccc2)OCc2ccccc2)[C@H](OCc2ccccc2)[C@H]1O (stereo not given in full)	nt	-1.2	nt	nt
Cc1cc(C)nc(SC2=CS(=O)(=O)c3ccccc32)n1	-1.0	2.0	20.9	16.6
Brc1ccc2c(ccc[n+]2CCc2ccccc2)c1	-0.1	nt	nt	nt
Cc1ccc(CNC(=O)c2ccc(Cn3nc(C)c(Cl)c3C)o2)cc1	-1.3	-12.0	-14.3	-53.2*
O=[N+]([O-])c1cc(S(=O)(=O)C(F)(F)F)ccc1Sc1nc2ccccc2s1	0.9	-14.3	1.5	-94.9*
COc1ccccc1NS(=O)(=O)c1ccc2c(c1)OCCO2	0.2	-5.8	-19.6	-10.7
COc1cc(NC(=O)c2cccnc2Sc2ccc(C)c(C)c2)cc(OC)c1OC	0.5	-2.4	-15.9	2.1
Cc1nnc(N2CCC(C(=O)N3CCCCC3)CC2)c2nn(-c3ccccc3)c(C)c12	0.9	-3.9	31.7	nt
CCc1cc(C(=O)NNC(=S)NCC2CCCO2)cs1 (stereo not given)	0.9	-1.6	0.7	-53.5*
CCN(CC)CCCNC(=O)c1ccc2c3n(nc2c1)-c1ccc(Cl)cc1CO3	-0.1	-65.7	?	-116.4*
Clc1ccc(N=c2ssnc2Cl)cc1	-0.1	0.9	-3.6	40.9
NNc1nc(Nc2ccccc2)nc(N2CCCCC2)n1	-0.4	-30.7	7.1	?
Cc1ccc(CCNC(=O)c2cc3c(-c4ccccc4F)nn(C)c3s2)cc1	1.1	7.9	0.7	nt
O=C(COc1ccccc1C(=O)Nc1cccc(F)c1)Nc1ccc(Br)cc1	0.5	nt	nt	nt
CCc1cc2c(=O)c(-c3cnn(-c4ccccc4)c3)coc2c(CN2CCOCC2)c1O	0.2	0.4	18.2	5.0
CCCn1nc(NS(C)(=O)=O)c2cc3cccc(C)c3nc21	0.1	0.0	7.5	-53.3*
Cc1ccc(C(=O)OCCN2CCN(c3ncc(C(F)(F)F)cc3Cl)CC2)cc1	0.9	-16.0	-6.2	-82.6*
CCCNC(=O)c1cc(C2CCCCN2S(C)(=O)=O)on1 (stereo not given)	0.5	-26.3	0.1	-90.8*
COCCCNC(=O)c1ccc(N2CCCC2)c(NS(=O)(=O)c2ccc(C)cc2)c1	-0.2	0.5	3.3	-19.9
COc1ccc(NC(=O)C(=O)NCCN2CCN(C(=O)c3ccc(C)cc3)CC2)cc1	-0.5	-16.7	3.5	-69.9*
C[N+]1(CC(=O)c2c3ccccc3cc3ccccc23)CCOCC1	-0.3	nt	nt	nt
O=[N+]([O-])c1cccc(/C=N\N2CCN(Cc3ccccc3Cl)CC2)c1	-0.3	-0.8	?	-77.9*
O=C1CC(c2nc3ccccc3n2CCCCOc2ccccc2)CN1c1ccccc1Cl (stereo not given)	1.3	-14.7	21.6	nt
COc1ccccc1-c1cc(C(=O)NCc2ccc(F)cc2)no1	1.7	-28.8	-4.2	?
Cn1c(=O)c2c(nc(CN3CCN(C(c4ccccc4)c4ccccc4)CC3)n2CC(N)=O)n(C)c1=O	-0.5	0.3	-3.2	-50.2*
